In the first assay the target is Platelet-derived growth factor receptor alpha (Homo sapiens) (UniProt P16234). Particulars: at 1 µM.
Sequence of Platelet-derived growth factor receptor alpha (Homo sapiens) (P16234 whole entry): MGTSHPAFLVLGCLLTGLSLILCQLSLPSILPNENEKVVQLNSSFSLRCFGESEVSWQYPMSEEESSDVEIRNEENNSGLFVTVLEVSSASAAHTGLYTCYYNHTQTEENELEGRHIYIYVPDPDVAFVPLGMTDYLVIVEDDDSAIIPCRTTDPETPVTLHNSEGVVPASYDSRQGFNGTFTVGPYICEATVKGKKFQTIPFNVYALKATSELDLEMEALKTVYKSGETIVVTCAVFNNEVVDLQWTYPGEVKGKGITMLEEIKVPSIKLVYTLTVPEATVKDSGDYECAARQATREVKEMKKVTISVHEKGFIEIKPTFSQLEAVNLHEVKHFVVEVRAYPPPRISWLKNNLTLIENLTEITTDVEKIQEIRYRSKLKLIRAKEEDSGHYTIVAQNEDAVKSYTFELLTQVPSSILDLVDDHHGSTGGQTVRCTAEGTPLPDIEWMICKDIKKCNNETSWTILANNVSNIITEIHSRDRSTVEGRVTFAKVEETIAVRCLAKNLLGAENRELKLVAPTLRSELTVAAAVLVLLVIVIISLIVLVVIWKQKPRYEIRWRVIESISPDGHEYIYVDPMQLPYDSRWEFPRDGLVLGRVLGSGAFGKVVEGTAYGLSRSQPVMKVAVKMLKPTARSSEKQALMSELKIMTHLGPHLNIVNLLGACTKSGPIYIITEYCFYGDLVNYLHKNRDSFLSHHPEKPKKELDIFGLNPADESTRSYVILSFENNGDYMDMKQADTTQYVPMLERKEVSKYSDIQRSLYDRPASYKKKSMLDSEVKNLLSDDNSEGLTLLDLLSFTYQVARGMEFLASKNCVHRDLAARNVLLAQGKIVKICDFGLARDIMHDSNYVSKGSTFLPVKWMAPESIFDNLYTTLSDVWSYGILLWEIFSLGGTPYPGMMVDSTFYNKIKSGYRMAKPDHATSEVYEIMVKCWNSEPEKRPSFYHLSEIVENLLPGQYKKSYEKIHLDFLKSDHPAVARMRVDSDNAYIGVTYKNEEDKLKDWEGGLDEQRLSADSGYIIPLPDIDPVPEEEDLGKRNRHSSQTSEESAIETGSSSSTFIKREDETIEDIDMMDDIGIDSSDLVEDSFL
By residual activity is commonly meant the signal under treatment as a percentage of the control signal. As to `O=C(Nc1ccc(Cl)cc1)c1ccccc1NCc1ccncc1`, the residual activity came to 39%. For `COc1cc2ncnc(Nc3cccc(Cl)c3)c2cc1OC`, the residual activity was determined as 104%. As for `c1ccc(-c2cnc(Nc3ccc(OCCN4CCCC4)cc3)s2)cc1`, the residual activity stood at 7%.

Turning to `O=C(c1ccccc1)c1ccc(N2CCOCC2)cc1O`, the residual activity turned out to be 113%. Same read-out and setting: next, `CN(C)S(=O)(=O)c1ccc2c(c1)/C(=C/c1cc3c([nH]1)CCCC3)C(=O)N2`: 33%; `COc1ccc2c(c1)c(C1=C(c3c[nH]c4ccccc34)C(=O)NC1=O)cn2CCCN(C)C`: 106%; `CC(C)(C)c1nc2c3ccc(F)cc3c3c(=O)[nH]ccc3c2[nH]1`: 102%. The same measure, in the same setting: next, `COc1ccc(-c2cnc3c(-c4ccsc4)cnn3c2)cc1`: 99%; `O=C(c1cc2cc(O)ccc2[nH]1)c1cc2cc(O)ccc2[nH]1`: 46%. Consider `O=C(O)/C=C/c1cc(Br)c(Br)c(Br)c1Br`, for which the residual activity amounted to 100%.

Another assay shares this target. Particulars: at 10 µM.
`NC(=O)Nc1sc(-c2ccc(F)cc2)cc1C(N)=O`: the residual activity was 20%.

On to `O=C1Cc2c([nH]c3ccc([N+](=O)[O-])cc23)-c2ccccc2N1`, for which the residual activity turned out to be 112%. Still for that read-out and setting: next, `Cn1sc(=O)n(Cc2ccccc2)c1=O`: 100%. In the case of `CCOC(=O)c1c(C)[nH]c(/C=C2\C(=O)Nc3ccccc32)c1C`, the residual activity amounted to 45%. As for `Nc1ncnc2[nH]nc(Nc3ccc(F)cc3)c12`, the residual activity worked out at 111%.

For `Cn1c2ccccc2c2c3c(c4c5ccccc5n(CCC#N)c4c21)CNC3=O`, the residual activity worked out at 76%. On the same count and under the same terms, with `N#C/C(=C\c1ccc(O)c(O)c1)C(=O)NCc1ccccc1` the figure was 100%; with `O=C1Nc2ccc(Cl)cc2/C1=C/c1cc(Cl)c(O)c(Cl)c1`, 10%; with `COc1cc2c(cc1OC)-c1n[nH]c(Nc3cccc(F)c3)c1C2`, 1%.

Turning to `CCCCc1c(-c2ccc(OC)cc2)[nH]c2nccnc12`, the residual activity turned out to be 111%.

With `O=C1NC(=O)c2c1c1c3ccccc3[nH]c1n1cncc21`, the residual activity was found to be 92%. Still for that read-out and setting: next, `CCN(CC)CCNC(=O)c1c(C)[nH]c(/C=C2\C(=O)Nc3ccc(Cl)cc32)c1C`: 1%; `CC(C)(C)n1nc(Cc2cccc3ccccc23)c2c(N)ncnc21`: 72%. Regarding `CCCC(=O)Oc1ccc2[nH]c(C(=O)c3cc4ccccc4[nH]3)cc2c1`, the residual activity was 85%.

Take `Nc1ncnc2c1c(-c1ccc(Oc3ccccc3)cc1)cn2C1CCCC1`: the residual activity came out at 4%. Take `COc1cc2nccc(Oc3ccc(NC(=S)NC(=O)c4ccccc4C)cc3)c2cc1OC`: the residual activity worked out at 2%. The same measure, in the same setting: with `NCCNc1ncc(C(N)=O)c(Nc2cccc(C(F)(F)F)c2)n1` the figure was 74%; with `O=C(Nc1ccc(Cl)cc1)c1ccccc1NCc1ccncc1`, 7%; with `COc1cc2ncnc(Nc3cccc(Cl)c3)c2cc1OC`, 87%. The same measure, in the same setting: with `c1ccc(-c2cnc(Nc3ccc(OCCN4CCCC4)cc3)s2)cc1` the figure was 1%; with `O=C(c1ccccc1)c1ccc(N2CCOCC2)cc1O`, 92%. Still for that read-out and setting: with `CN(C)S(=O)(=O)c1ccc2c(c1)/C(=C/c1cc3c([nH]1)CCCC3)C(=O)N2` the figure was 29%; with `COc1ccc2c(c1)c(C1=C(c3c[nH]c4ccccc34)C(=O)NC1=O)cn2CCCN(C)C`, 66%; with `O=C1NC(=O)C(c2c[nH]c3ccccc23)=C1c1c[nH]c2ccccc12`, 77%.

On to `COc1ccc(-c2cnc3c(-c4ccsc4)cnn3c2)cc1`, for which the residual activity turned out to be 92%. On to `O=C(c1cc2cc(O)ccc2[nH]1)c1cc2cc(O)ccc2[nH]1`, for which the residual activity was 6%. As for `O=C(O)/C=C/c1cc(Br)c(Br)c(Br)c1Br`, the residual activity was 103%. The same measure, in the same setting: with `Nc1ncnc2c1cnn2-c1ccccc1` the figure was 101%.

The target in a further assay is Platelet-derived growth factor receptor beta (Homo sapiens) (UniProt P09619). The following applies: at 1 µM.
Sequence of Platelet-derived growth factor receptor beta (Homo sapiens) (P09619 whole entry): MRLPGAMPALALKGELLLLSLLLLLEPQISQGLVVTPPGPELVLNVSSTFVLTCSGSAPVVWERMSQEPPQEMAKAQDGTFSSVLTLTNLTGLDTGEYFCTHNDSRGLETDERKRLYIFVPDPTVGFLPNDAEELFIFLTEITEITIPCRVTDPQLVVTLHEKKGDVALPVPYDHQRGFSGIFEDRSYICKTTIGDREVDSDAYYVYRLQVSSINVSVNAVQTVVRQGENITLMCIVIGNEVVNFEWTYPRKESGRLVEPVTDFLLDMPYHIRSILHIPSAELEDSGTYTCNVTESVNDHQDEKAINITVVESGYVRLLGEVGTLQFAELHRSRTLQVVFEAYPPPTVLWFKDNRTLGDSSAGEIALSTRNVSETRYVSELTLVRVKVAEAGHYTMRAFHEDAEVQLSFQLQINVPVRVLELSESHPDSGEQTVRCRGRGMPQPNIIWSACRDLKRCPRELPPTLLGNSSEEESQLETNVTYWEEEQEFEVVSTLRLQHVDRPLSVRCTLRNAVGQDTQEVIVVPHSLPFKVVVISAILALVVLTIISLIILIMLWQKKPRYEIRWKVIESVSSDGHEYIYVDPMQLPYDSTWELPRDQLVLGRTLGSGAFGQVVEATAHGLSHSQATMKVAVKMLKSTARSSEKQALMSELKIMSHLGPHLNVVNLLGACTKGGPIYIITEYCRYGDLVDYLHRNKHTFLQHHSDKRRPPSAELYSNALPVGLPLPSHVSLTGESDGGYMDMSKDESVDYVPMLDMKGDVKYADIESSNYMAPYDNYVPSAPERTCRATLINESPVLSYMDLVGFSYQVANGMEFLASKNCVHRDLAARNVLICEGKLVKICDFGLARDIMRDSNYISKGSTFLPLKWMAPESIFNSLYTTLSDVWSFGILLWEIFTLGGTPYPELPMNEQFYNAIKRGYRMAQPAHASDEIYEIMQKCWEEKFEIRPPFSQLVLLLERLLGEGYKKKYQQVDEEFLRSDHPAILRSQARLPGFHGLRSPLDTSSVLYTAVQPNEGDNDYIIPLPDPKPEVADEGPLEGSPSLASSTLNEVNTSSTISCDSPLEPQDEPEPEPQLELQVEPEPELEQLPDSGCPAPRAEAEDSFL
Regarding `NC(=O)Nc1sc(-c2ccc(F)cc2)cc1C(N)=O`, the residual activity was determined as 89%.

Regarding `O=C1Cc2c([nH]c3ccc([N+](=O)[O-])cc23)-c2ccccc2N1`, the residual activity came out at 107%. On the same count and under the same terms, with `CCOC(=O)c1c(C)[nH]c(/C=C2\C(=O)Nc3ccccc32)c1C` the figure was 90%; with `Nc1ncnc2[nH]nc(Nc3ccc(F)cc3)c12`, 107%. Same read-out and setting: with `O=C1Nc2ccc(Cl)cc2/C1=C/c1cc(Cl)c(O)c(Cl)c1` the figure was 75%; with `COc1cc2c(cc1OC)-c1n[nH]c(Nc3cccc(F)c3)c1C2`, 11%; with `O=C(CCCc1ccc(-c2ccccc2F)cc1)Nc1ccc(O)cc1`, 102%. On the same count and under the same terms, with `CCCCc1c(-c2ccc(OC)cc2)[nH]c2nccnc12` the figure was 104%. Turning to `O=C1NC(=O)c2c1c1c3ccccc3[nH]c1n1cncc21`, the residual activity was 88%. With `CCN(CC)CCNC(=O)c1c(C)[nH]c(/C=C2\C(=O)Nc3ccc(Cl)cc32)c1C`, the residual activity was 1%.

Turning to `CC(C)(C)n1nc(Cc2cccc3ccccc23)c2c(N)ncnc21`, the residual activity was 99%. Same read-out and setting: next, `CCCC(=O)Oc1ccc2[nH]c(C(=O)c3cc4ccccc4[nH]3)cc2c1`: 99%. Same read-out and setting: next, `Nc1ncnc2c1c(-c1ccc(Oc3ccccc3)cc1)cn2C1CCCC1`: 54%; `COc1cc2nccc(Oc3ccc(NC(=S)NC(=O)c4ccccc4C)cc3)c2cc1OC`: 31%. Still for that read-out and setting: next, `O=C(Nc1ccc(Cl)cc1)c1ccccc1NCc1ccncc1`: 46%; `COc1cc2ncnc(Nc3cccc(Cl)c3)c2cc1OC`: 102%. As for `c1ccc(-c2cnc(Nc3ccc(OCCN4CCCC4)cc3)s2)cc1`, the residual activity was 3%. On the same count and under the same terms, next, `O=C(c1ccccc1)c1ccc(N2CCOCC2)cc1O`: 116%; `CN(C)S(=O)(=O)c1ccc2c(c1)/C(=C/c1cc3c([nH]1)CCCC3)C(=O)N2`: 80%.

As for `O=C(c1cc2cc(O)ccc2[nH]1)c1cc2cc(O)ccc2[nH]1`, the residual activity was found to be 35%.
